Calls of active or inactive are those of the source. Unless noted, how the calls were made is not given here.
Assays:
[1] = HepG2 liver cancer cell viability effects, profiling panel, resazurin fluorescence, 24 h, PK04 Diversity Set (AID 1172); conditions: higher = more signal
[2] = basal S. cerevisiae growth modulation, no modifier, primary screen, OD600, strain BY4716, 24 h, basal condition (AID 1173); conditions: OD600, 24 h, higher = more signal, called active from +8 up or from −8 down
[3] = MM1S myeloma cell viability, profiling panel, resazurin fluorescence, basal, 24 h, PK04 Diversity Set (AID 1174); conditions: higher = more signal, called active from +8 up or from −8 down;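 further: MM1S multiple myeloma cell line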
[4] = target: Dihydroorotate dehydrogenase (quinone), mitochondrial (Plasmodium falciparum (isolate 3D7)) (UniProt Q08210); experiment: PfDHODH enzyme inhibitors, primary screen, biochemical, C-terminal His tag, absorbance 600 nm (AID 1175); conditions: DCIP absorbance 600 nm, higher = more signal, called active from +8 up or from −8 down;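 further: recombinant parasite enzyme with a five histidine tag at its C terminus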
Dihydroorotate dehydrogenase (quinone), mitochondrial (Plasmodium falciparum (isolate 3D7)), sequence (Q08210 whole entry, looked up): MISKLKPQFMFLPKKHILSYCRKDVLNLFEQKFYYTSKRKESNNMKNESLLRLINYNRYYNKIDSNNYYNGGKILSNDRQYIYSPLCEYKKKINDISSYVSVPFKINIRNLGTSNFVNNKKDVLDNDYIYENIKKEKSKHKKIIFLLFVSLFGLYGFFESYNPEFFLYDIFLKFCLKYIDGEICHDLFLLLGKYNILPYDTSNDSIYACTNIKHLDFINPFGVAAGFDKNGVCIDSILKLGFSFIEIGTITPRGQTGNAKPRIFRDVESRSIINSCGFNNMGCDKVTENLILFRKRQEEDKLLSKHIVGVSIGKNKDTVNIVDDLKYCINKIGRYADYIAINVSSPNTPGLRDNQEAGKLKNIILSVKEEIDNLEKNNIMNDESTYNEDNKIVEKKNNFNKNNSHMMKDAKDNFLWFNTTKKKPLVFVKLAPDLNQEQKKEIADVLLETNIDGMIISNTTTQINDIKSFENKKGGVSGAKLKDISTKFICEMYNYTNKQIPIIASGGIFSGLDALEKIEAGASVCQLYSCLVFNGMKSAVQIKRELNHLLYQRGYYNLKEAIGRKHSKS

[5] = P. aeruginosa biofilm formation inhibitors, primary screen, strain PAO1, LB-PBS medium, absorbance 600 nm (AID 1176); conditions: P. aeruginosa PAO1 growth/biofilm, A600, 12 h; higher = more signal
[6] = S. cerevisiae RM11-1a growth modifiers, primary screen, strain RM11-1a, OD600, basal, 24 h (AID 1177); conditions: OD600, 24 h, higher = more signal, called active from +8 up or from −8 down;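 further: cultures grown under basal conditions with no added stressor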
[7] = E. coli acrAB mutant growth effects, primary screen, E. coli filamentation inducers, strain DRC39, OD650, 24 h (AID 1178); conditions: higher = more signal, called active from +8 up or from −8 down;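 further: growth measured as culture turbidity by optical density at 650 nm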
[8] = E. coli acrAB mutant growth effects, primary screen, E. coli filamentation inducers, strain DRC39, OD650, 48 h (AID 1179);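 further: screen aims at cell division blockers that make cells filament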; conditions: E. coli DRC39 delta-acrAB growth, higher = more signal, called active from +8 up or from −8 down
[9] = RPMI8226 myeloma cell viability, profiling panel, resazurin fluorescence, basal, 24 h, PK04 Diversity Set (AID 1180); conditions: higher = more signal;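 further: RPMI8826 multiple myeloma cell line at 5000 cells per well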
[10] = target: E3 ubiquitin-protein ligase XIAP (Homo sapiens) (UniProt P98170); experiment: XIAP binders, primary screen, biophysical, small-molecule microarray, fluorescence 635 nm (AID 1181); conditions: small-molecule microarray binding, higher = more signal;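 further: score merges 667 nm emission and signal to noise over triplicate slides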
E3 ubiquitin-protein ligase XIAP (Homo sapiens), sequence (P98170 whole entry, looked up): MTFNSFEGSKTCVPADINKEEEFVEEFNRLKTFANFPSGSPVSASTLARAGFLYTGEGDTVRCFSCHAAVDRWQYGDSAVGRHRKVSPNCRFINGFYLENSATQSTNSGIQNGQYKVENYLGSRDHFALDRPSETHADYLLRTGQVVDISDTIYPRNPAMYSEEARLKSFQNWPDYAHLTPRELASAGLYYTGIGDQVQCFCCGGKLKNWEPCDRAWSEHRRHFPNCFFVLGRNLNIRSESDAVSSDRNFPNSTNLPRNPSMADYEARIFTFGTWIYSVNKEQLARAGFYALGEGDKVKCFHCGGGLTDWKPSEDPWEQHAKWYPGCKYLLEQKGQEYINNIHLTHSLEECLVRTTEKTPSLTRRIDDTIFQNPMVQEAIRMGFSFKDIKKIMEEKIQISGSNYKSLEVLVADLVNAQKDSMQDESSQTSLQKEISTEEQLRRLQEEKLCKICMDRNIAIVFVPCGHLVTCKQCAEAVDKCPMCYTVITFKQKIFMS

[11] = tested on: XIP peptide (Xip251-270) binding; experiment: small-molecule binders of XIP peptide, primary screen, biochemical, small-molecule microarray, fluorescence 635/667 nm, 0.1 µg/mL protein (AID 1182); conditions: fluorescent protein binding, 635 nm, higher = more signal, called active from +8 up or from −8 down
XIP peptide (Xip251-270) = experiment: small-molecule binders of XIP peptide, primary screen, biochemical, small-molecule microarray, fluorescence 635/667 nm, 0.5 µg/mL protein (AID 1183); conditions: small-molecule microarray binding, fluorescence 635 nm; higher = more signal
[12] = Plasmodium falciparum growth inhibition, primary screen, strain 3D7, DAPI fluorescence, 100 nL (AID 1184);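 further: parasites grown inside human red blood cells in medium with human serum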; conditions: P. falciparum 3D7 growth, 3 d, higher = more signal
[13] = target: Homeobox protein Hox-A13 (Mus musculus) (UniProt Q62424); experiment: inhibitors of HoxA13-DNA binding, primary screen, biochemical, fluorescence polarization, labeled oligonucleotide (AID 1185); conditions: 15 min, higher = more signal, called active from +8 up or from −8 down
Homeobox protein Hox-A13 (Mus musculus), sequence (Q62424 whole entry, looked up): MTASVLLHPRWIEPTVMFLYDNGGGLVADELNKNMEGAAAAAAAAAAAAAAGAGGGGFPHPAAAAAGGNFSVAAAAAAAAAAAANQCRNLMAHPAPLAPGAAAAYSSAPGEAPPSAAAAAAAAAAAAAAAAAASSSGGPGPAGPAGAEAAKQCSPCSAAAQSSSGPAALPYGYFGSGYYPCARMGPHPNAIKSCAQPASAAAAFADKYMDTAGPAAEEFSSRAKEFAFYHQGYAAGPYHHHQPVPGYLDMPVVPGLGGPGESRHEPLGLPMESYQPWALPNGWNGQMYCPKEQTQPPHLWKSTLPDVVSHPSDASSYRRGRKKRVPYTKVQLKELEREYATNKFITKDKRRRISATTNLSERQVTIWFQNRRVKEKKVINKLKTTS

[14] = inhibitors of hydroxyurea-induced Chk1 phosphorylation, primary screen, imaging, HeLa, phospho-Chk1 antibody, percent positive cells (AID 1186); conditions: hydroxyurea-induced phospho-Chk1 immunofluorescence imaging, higher = more signal
[15] = inhibitors of hydroxyurea-induced Chk1 phosphorylation, primary screen, imaging, HeLa, phospho-Chk1 nuclear intensity (AID 1187); conditions: hydroxyurea-induced phospho-Chk1 immunofluorescence imaging, higher = more signal

| SMILES | z-score [1] | z-score [2] | z-score [3] | composite z-score [4] | z-score [5] | z-score [6] | z-score [7] | z-score [8] | z-score [9] | composite z-score [10] | composite z-score [11] | composite z-score (XIP peptide (Xip251-270)) | z-score [12] | z-score [13] | z-score [14] | z-score [15] |
| --- | --- | --- | --- | --- | --- | --- | --- | --- | --- | --- | --- | --- | --- | --- | --- | --- |
| CN(C)CCCCNC(=O)[C@H]1C[C@H]2C(=O)NCC(=O)N2[C@H]1c1cccc(OCCO)c1 | 1.15 | 0.425 (inactive) | 1.59 (inactive) | -0.0392 (inactive) | -0.711 (inactive) | 1.06 (inactive) | 0.779 (inactive) | 0.834 (inactive) | 0.158 | -0.0286 | 0.329 (inactive) | 0.129 | 0.256 | -1.62 (inactive) | -0.46 (inactive) | -0.538 (inactive) |
| C=C(CC1([C@@H](NP(=O)(c2ccccc2)c2ccccc2)[C@H]2C[C@@H]2CCN(C(=O)OCC)S(=O)(=O)c2ccc(C)cc2)CC1)c1ccccc1 | 0.716 | 1.97 (inactive) | -1.59 (inactive) | 0.0407 (inactive) | 0.687 (inactive) | 1.52 (inactive) | 0.104 (inactive) | -0.194 (inactive) | -1.05 | 0.303 | 0.43 (inactive) | 0.666 | -1.75 | -2.18 (inactive) | -0.215 (inactive) | -0.0171 (inactive) |
| CCCCC(O)C1C=CC2C(=O)N(C)C(=O)C2N1Nc1ccccc1 (stereo not drawn) | -1.63 | 0.216 (inactive) | -1.39 (inactive) | 0.957 (inactive) | 1.22 (inactive) | 1.53 (inactive) | -0.867 (inactive) | -0.618 (inactive) | -1.5 | 0.0742 | -0.141 (inactive) | 0.0092 | -0.286 | -4.23 (inactive) | 0.342 (inactive) | -0.0493 (inactive) |
| COc1ccc(NN2C(C(O)c3cc(C(F)(F)F)cc(C(F)(F)F)c3)C=CC3C(=O)N(C4CCCCC4)C(=O)C32)cc1 (stereo not drawn) | 0.392 | 0.275 (inactive) | 0.0147 (inactive) | -0.0132 (inactive) | 1.21 (inactive) | -0.0874 (inactive) | -0.587 (inactive) | 0.372 (inactive) | 0.283 | -0.0669 | 0.0376 (inactive) | 0.752 | -0.5 | -3.31 (inactive) | -1.14 (inactive) | -2.01 (inactive) |
| O=C(NCC(F)(F)F)[C@@H]1c2ccccc2C(=O)N(CC23CC4CC(CC(C4)C2)C3)[C@H]1c1ccc(CO)cc1 | 0.26 | -2.11 (inactive) | -1.04 (inactive) | -2.32 (inactive) | 1.43 (inactive) | -2.97 (inactive) | 1.05 (inactive) | 0.823 (inactive) | 0.582 | 0.341 | 0.35 (inactive) | 0.586 | -2.24 | -4.02 (inactive) | -0.254 (inactive) | -0.371 (inactive) |
| COCCOC(=O)N1C(=O)[C@@]2(c3cc(C#CC4=CCCCC4)ccc31)[C@H](c1ccccc1OCCO)N1[C@H](c3ccccc3)[C@H](c3ccccc3)OC(=O)[C@H]1[C@@H]2C(N)=O | -0.625 | -0.431 (inactive) | -2.78 (inactive) | -0.176 (inactive) | 1.06 (inactive) | 0.486 (inactive) | 0.484 (inactive) | -0.955 (inactive) | -5.01 | 0.126 | -0.0632 (inactive) | 0.558 | -2.27 | -0.721 (inactive) | -0.254 (inactive) | -0.167 (inactive) |
| COC(=O)C1=CC(CCCO)=CC(c2ccc(CN3CCCC3)cc2)N(Cc2sc3ccccc3c2Cl)C=C1C(=O)OC (stereo not drawn) | 0.666 | -2.54 (inactive) | 0.691 (inactive) | -1.63 (inactive) | 0.186 (inactive) | -1.62 (inactive) | 0.735 (inactive) | 1.29 (inactive) | 0.85 | -0.0084 | 4.74 (inactive) | 0.916 | -1.95 | -1.23 (inactive) | -0.438 (inactive) | -0.402 (inactive) |
| COc1ccc(CCNC(=O)[C@@]2(Sc3ccc(C)cc3)CC(=O)N(C(C)C)[C@@H]2c2ccc(CO)cc2)cc1 | -0.335 | 0.748 (inactive) | -0.416 (inactive) | 0.557 (inactive) | 0.745 (inactive) | 1.06 (inactive) | -0.252 (inactive) | -0.602 (inactive) | -0.218 | 0.0132 | 0.117 (inactive) | 0.66 | -0.302 | -3.28 (inactive) | 0.0372 (inactive) | -0.0512 (inactive) |
| COCC1=C([C@H](O)CCc2ccccc2)[C@H](CO)n2c(=O)n(-c3ccccc3)c(=O)n2C1 | -0.236 | -3.02 (inactive) | 0.0444 (inactive) | -0.855 (inactive) | 0.188 (inactive) | -1.94 (inactive) | 1.19 (inactive) | 1.32 (inactive) | 0.113 | -0.0848 | 0.625 (inactive) | -0.0859 | 0.0736 | -3.09 (inactive) | -0.48 (inactive) | 1.51 (inactive) |
| C=CCC(OC(C)=O)[C@@H]1[C@@H](N(Cc2ccc(-c3ccccc3)cc2)C(=O)c2ccc(-c3ccccc3)cc2)c2cc(OCCCO)ccc2N1C(=O)c1ccc2ccccc2n1 (stereo partly drawn) | 1.16 | -0.599 (inactive) | 1.3 (inactive) | -0.149 (inactive) | 0.149 (inactive) | -0.354 (inactive) | 0.348 (inactive) | 0.308 (inactive) | 1.13 | -0.0103 | -0.649 (inactive) | 0.119 | -0.273 | -0.983 (inactive) | 0.0922 (inactive) | 0.352 (inactive) |
| [N-]=[N+]=NCc1ccccc1C[C@@]1(C(=O)O)N=C(c2ccc(OCCCO)cc2)O[C@@H]1c1ccccc1CN=[N+]=[N-] | 1.86 | -4 (inactive) | 0.781 (inactive) | -1.62 (inactive) | -0.608 (inactive) | -0.916 (inactive) | 0.274 (inactive) | 0.697 (inactive) | 1.03 | 0.209 | 0.673 (inactive) | 0.512 | 0.107 | -5.11 (inactive) | -0.199 (inactive) | -0.026 (inactive) |
| COc1ccccc1CN1C(=O)c2ccccc2[C@@H](C(=O)NCCCN(C)C)[C@@H]1c1ccc(CO)cc1 | 0.619 | -1.37 (inactive) | 1.22 (inactive) | 0.0824 (inactive) | 0.292 (inactive) | -0.942 (inactive) | 0.65 (inactive) | 1.37 (inactive) | 1.09 | -0.0426 | -0.0888 (inactive) | 0.66 | -2.34 | 3.27 (inactive) | -0.343 (inactive) | -0.136 (inactive) |
| CCOC(=O)C1=CC[C@@H](c2ccccc2)N(S(=O)(=O)c2ccc(C)cc2)[C@H]1C#N | 0.145 | -0.134 (inactive) | -1.08 (inactive) | -3.15 (inactive) | 0.518 (inactive) | 0.0553 (inactive) | -1.01 (inactive) | 0.27 (inactive) | -0.99 | 0.129 | 0.452 (inactive) | 0.839 | -0.712 | -3.58 (inactive) | 0.584 (inactive) | 0.373 (inactive) |
| CCOC(=O)C1=CCC(c2cc3ccccc3[nH]2)N(S(=O)(=O)c2ccccc2[N+](=O)[O-])C1 (stereo not drawn) | -0.0211 | 1.08 (inactive) | -1.08 (inactive) | -0.242 (inactive) | 0.546 (inactive) | -0.16 (inactive) | -0.591 (inactive) | 0.158 (inactive) | -1.62 | -0.014 | -0.212 (inactive) | 0.817 | -0.65 | -1.5 (inactive) | -0.285 (inactive) | -0.518 (inactive) |
| COC(=O)[C@]1(CO)N=C(c2ccc(OCCCO)cc2)O[C@@H]1c1ccccc1CN=[N+]=[N-] | -0.318 | 0.443 (inactive) | -0.529 (inactive) | 0.415 (inactive) | -0.677 (inactive) | -0.299 (inactive) | -0.246 (inactive) | 0.321 (inactive) | -0.15 | -0.21 | 0.495 (inactive) | -0.116 | -0.217 | -5 (inactive) | -0.33 (inactive) | -0.658 (inactive) |
| COCCOC(=O)N1C(=O)[C@@]2(c3cc(C#CC4(O)CCCCCC4)ccc31)[C@H](c1ccccc1OCCO)N1[C@H](c3ccccc3)[C@H](c3ccccc3)OC(=O)[C@H]1[C@@H]2C(=O)N1CCCCCCC1 | -0.0209 | 2.15 (inactive) | -0.303 (inactive) | 0.0767 (inactive) | 2.05 (inactive) | 2.76 (inactive) | -0.225 (inactive) | 0.003 (inactive) | -0.444 | 0.0483 | 1.86 (inactive) | 0.727 | -1.93 | 3.98 (inactive) | -0.531 (inactive) | -0.561 (inactive) |
| CCOC(=O)C[C@H]1[C@H](OC(=O)c2ccc(-c3ccccc3)cc2)[C@@H](NC(=O)CC(C)C)c2cc(OCCCO)ccc2N1C(=O)Cc1ccc(OC)cc1 | -0.378 | 0.605 (inactive) | -0.38 (inactive) | 0.423 (inactive) | 0.35 (inactive) | -0.154 (inactive) | -0.181 (inactive) | -0.12 (inactive) | -0.306 | -0.274 | 0.364 (inactive) | -0.0598 | -0.0881 | -2.68 (inactive) | 0.568 (inactive) | 0.254 (inactive) |
| Cc1ccc(S[C@]2(C(=O)NCCN3CCOCC3)CC(=O)N(C3CCCCC3)[C@@H]2c2ccc(CO)cc2I)cc1 | 1.5 | -0.0113 (inactive) | 0.482 (inactive) | 0.88 (inactive) | -0.447 (inactive) | 1.27 (inactive) | 0.464 (inactive) | 0.677 (inactive) | -1.29 | -0.302 | 0.825 (inactive) | 0.657 | -1.92 | -5.68 (inactive) | 0.134 (inactive) | 0.114 (inactive) |
